# Compound activity as filed in PubChem BioAssay.
# Hits are enriched below; roughly 2.4% of the tested compounds scored in any of these assays.
# ANO1 activ – activates or potentiates the mouse TMEM16A chloride channel; 340,000 tested, 0.3% active; AID 623877; HEK293 TMEM16A/YFP-H148Q/I152L, iodide quench fluorescence; stronger effect = lower value; B-score at 10 µM;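 active means fluorescence-ratio B-score plate-corrected deviation score at least 3 library SD below zero, with starting fluorescence score within 5 deviations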;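 further: channel opened by trigger with iodide after compound preincubation; score built on the fluorescence ratio of max minus min over baseline; more negative score means more quench and so TMEM16A activation or potentiation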
# CHT PAM – allosteric activators of human choline transporter CHT. CHT-expressing cells, membrane potential dye, choline EC20; stronger effect = higher value; LV-AA mutant CHT in HEK293 cells. Q9GZV3. B-score at 10 µM. 310,000 tested, 0.49% active;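 active means initial fluorescence not abnormally high and integrated response B-score, plate-corrected, over 3 SD above library mean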
# Target sequence (Q9GZV3 whole entry, looked up): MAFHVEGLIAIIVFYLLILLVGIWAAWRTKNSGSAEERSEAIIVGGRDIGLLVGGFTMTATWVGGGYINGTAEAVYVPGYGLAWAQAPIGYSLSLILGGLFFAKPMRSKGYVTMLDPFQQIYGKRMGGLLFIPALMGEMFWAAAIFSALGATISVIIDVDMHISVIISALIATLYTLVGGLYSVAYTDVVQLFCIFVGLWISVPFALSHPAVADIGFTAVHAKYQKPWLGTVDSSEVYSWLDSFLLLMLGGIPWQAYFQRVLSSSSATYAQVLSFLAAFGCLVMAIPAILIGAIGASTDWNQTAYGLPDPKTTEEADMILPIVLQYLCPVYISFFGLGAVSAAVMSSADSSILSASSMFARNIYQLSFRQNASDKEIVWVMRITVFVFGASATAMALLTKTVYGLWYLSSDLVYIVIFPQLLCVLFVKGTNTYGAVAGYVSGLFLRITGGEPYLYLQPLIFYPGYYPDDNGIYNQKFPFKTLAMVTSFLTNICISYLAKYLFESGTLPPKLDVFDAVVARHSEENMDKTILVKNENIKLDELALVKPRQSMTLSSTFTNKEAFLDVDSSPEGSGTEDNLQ
# CHT inh – human CHT choline transport inhibition; CHT-expressing cells, membrane potential dye, choline response; stronger effect = lower value; B-score at 10 µM; 310,000 tested, 0.86% active; AID 488975;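 active means B-score over 3 SD under the library average, and starting fluorescence ratio not unusually high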;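 further: choline stimulus applied at its EC90 after an EC20 pre-addition; B-score computed on integrated fluorescence ratio after choline addition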
# TMEM16A inh – blocks the mouse calcium-activated chloride channel TMEM16A | 310,000 tested, 1.2% active | HEK293 TMEM16A/YFP iodide influx fluorescence, ionomycin | AID 588511 | normalized B-score (activity score, 25-100; higher = stronger inhibition) at 10 µM;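 active means ratio plate-corrected score three or more library SD toward inhibition, starting fluorescence score within five deviations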;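 further: score derived from kinetic fluorescence span divided by baseline fluorescence per well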
# CHT act confirm – confirmation of human choline transporter (CHT) activators. activation, % at 10 µM. 2,500 tested, 91% active. CHT-expressing cells, membrane potential dye fluorescence (FDSS); % of choline EC20–EC90 response window; HEK293 expressing CHT LV-AA mutant; choline added at its EC20. shares compounds with CHT PAM;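 active means primary screen active, with duplicate mean activation above negative control mean plus 3 SD, cut at about 11% in these data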
# HEK293 MP dye – counter-screen for CHT activators: effect in parental HEK293 cells; membrane potential dye fluorescence (FDSS); measured after EC20 choline addition; ratio readout change at 10 µM, hits read low; AID 623908; 2,500 tested, 62% active; shares compounds with CHT PAM;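 active means duplicate-averaged ratio beyond 3 SD from buffer wells, up or down, though filed actives are nearly all decreases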
# An asterisk follows results filed as active; i = inactive; nt = no result shown.
SMILES,ANO1 activ,CHT PAM,CHT inh,TMEM16A inh,CHT act confirm,HEK293 MP dye
CCCC(C(=O)NC1CCCC1)N(C(=O)c1snc(C(N)=O)c1N)c1ccc(OCC)cc1 (configuration not stated),i,i,i,i,nt,nt
Cc1c(C)n(CCN(C)C)c2ncnc(NCc3ccccc3)c12,i,i,i,i,46.0*,-47.9*
O=C(COC(=O)c1ccc(O)cc1O)Nc1ccc2ccccc2c1,i,nt,nt,nt,nt,nt
CCOC(=O)C1(CCc2ccccc2)CCN(Cc2cc(OC)c(OC)cc2OC)CC1,i,10.5*,i,i,55.9*,i
CC1(C(=O)c2ccccc2)C2c3c(ccc4ccccc34)OC(=O)C21C(=O)N1CCOCC1 (configuration not stated),i,7.32*,i,i,15.8*,i
COc1ccc(C(=O)N(CCc2ccccc2)Cc2ccccc2)c(OC)n1,i,10.5*,i,i,14.3*,i
Cc1ccn2c(NC3CCCC3)c(-c3ccncc3)nc2c1,i,7.16*,i,i,47.0*,-63*
Cc1ccc(N(C)C(=O)C2CCCN2S(=O)(=O)c2ccc3c(c2)n(C)c(=O)c(=O)n3C)cc1 (configuration not stated),i,6.54*,i,i,24.1*,-44.3*
CC[n+]1c(/C=C/Nc2ccccc2)oc2ccccc21,i,i,i,i,41.4*,-35*
CO/N=C/c1ccc(N2CCN(C(=O)c3ccc(C)cc3)CC2)c([N+](=O)[O-])c1,i,i,i,i,nt,nt
COc1cccc(C(c2nnnn2CCc2ccccc2)N2CCN(c3ccccc3)CC2)c1OC (configuration not stated),i,6.79*,i,i,21.4*,i
COc1ccc(C2=CSC3=NCCN23)cc1[N+](=O)[O-],i,i,i,i,nt,nt
CCCCn1cnc2sc3c(c2c1=N)CCCC3,i,i,i,i,53.1*,-41.3*
COCCCNC(=O)c1cc2cc([N+](=O)[O-])cc(OC)c2oc1=O,i,i,i,i,nt,nt
CC(C)(C)n1nc2c(c1NC(=O)c1cc(Cl)ccc1[N+](=O)[O-])CS(=O)(=O)C2,i,7.17*,i,i,39.3*,i
CS(=O)(=O)c1nc(-c2ccccc2)cc(C(F)(F)F)n1,i,i,i,i,nt,nt
CC(=O)NS(=O)(=O)c1ccc(NC(=S)NC(=O)COc2ccccc2C)cc1,i,i,i,i,nt,nt
CC1C(=O)C(C)C(c2ccccc2F)NC1c1ccccc1F (configuration not stated),i,i,i,i,27.9*,i
COCCNC(=O)C(c1ccncc1)N(C(=O)Cn1nnc2ccccc21)c1ccc(OC)cc1 (configuration not stated),i,i,i,i,nt,nt
Cc1cc(N2CCOCC2)c2c(N)cc(C)c(C)c2n1,i,i,i,i,55.0*,-73.4*
O=c1oc2ccccc2c(N2CCCC2)c1CN1CCCC1,i,i,i,i,nt,nt
CN1CCCC1=Nc1c2c(nc3ccccc13)N(C)CC2,i,8.93*,i,i,61.1*,-57.2*
O=[N+]([O-])c1ccc2c(c1)C(N1CCOCC1)/C(=C/COc1ccc3ccccc3c1Br)O2 (configuration not stated),i,i,i,i,nt,nt
COc1ccc(C(=O)Sc2nncc3ccccc23)cc1,i,i,i,i,nt,nt
N=c1c2c(n(Cc3ccc(F)cc3)c3c1CCC3)CCC2,i,7.09*,i,i,48.6*,-50.5*
SMILES,ANO1 activ,CHT PAM,CHT inh,TMEM16A inh,CHT act confirm,HEK293 MP dye
COc1ccc(C(=O)CNC2=NCCC2)cc1,i,8.18*,i,i,57.1*,-46.8*
CCCCN(CCCC)CC(O)CN(c1cc([N+](=O)[O-])ccc1OC)S(=O)(=O)c1ccccc1 (configuration not stated),i,11.2*,i,i,53.2*,-44.7*
CN(C(=O)CSc1ncnc2sccc12)c1c(N)n(Cc2ccccc2)c(=O)[nH]c1=O,i,i,i,i,nt,nt
CCCCC(=O)Nc1nnc(SCC(=O)Nc2ccc(OC)cc2)s1,i,i,i,i,nt,nt
O=C(NCc1cccnc1)/C(=C\c1ccc(-c2ccc(Cl)c(Cl)c2)o1)S(=O)(=O)c1ccccc1,-6.08*,6.68*,i,i,13.6*,i
CN1CCc2nc3sc(C(=O)NCc4ccccc4)c(N)c3cc2C1,i,i,i,i,nt,nt
N#Cc1c(-c2ccccc2)nc(SCc2nc(N)nc(N3CCCCC3)n2)[nH]c1=O,i,i,i,i,nt,nt
CCOC(=O)N1CCN(c2cc(NCCO)c([N+](=O)[O-])c3nonc23)CC1,i,i,i,i,38.7*,-32.2*
O=C(OCC#CCSc1nnc(-c2cccc3ccccc23)o1)c1cnc[nH]1,i,nt,nt,nt,nt,nt
O=c1[nH]c(N2CCN(Cc3ccccc3)CC2)nc2c1CCC2,i,i,i,i,nt,nt
O=c1[nH]c(N2CCN(c3ccccc3)CC2)nc2c1CCCC2,i,i,i,i,nt,nt
O=C1Nc2ccc(S(=O)(=O)NCc3ccccn3)c3cccc1c23,i,nt,nt,nt,nt,nt
COc1ccc(C(=O)Nc2ccccc2-c2nnn(CC(=O)N3CCOCC3)n2)cc1,i,i,i,i,nt,nt
O=C(COc1ccccc1)NCC(c1ccco1)N1CCN(c2ccccc2)CC1 (configuration not stated),i,8.04*,i,i,45.2*,i
CCCCNC(=O)C1CCN(c2nc(C)cc(C)n2)CC1,i,i,i,i,nt,nt
COc1ccccc1C(=O)O/N=C(\c1ccccc1)c1ccncc1,i,i,i,i,nt,nt
Cc1cccc2cc(-c3ccccc3)c(-c3ccccc3)c[n+]12,i,i,i,i,55.6*,-53.4*
CC1=NN(c2nc3ccccc3[nH]2)C(=O)/C1=C/N(C)C,i,i,i,i,46.2*,-32.9*
COC(=O)Nc1cc(C)nc2ccccc12,i,6.83*,i,i,35.5*,-44.9*
Cc1ccc(C(=O)NC(=S)NCC2CCCO2)cc1Br (configuration not stated),i,i,i,i,nt,nt
Cc1ccc(C(=O)N2CCN(c3ccc([N+](=O)[O-])cc3)CC2)o1,i,i,i,i,nt,nt
